Test results from the supplement of paper PMC11417369.
± gives the standard deviation of the averaged measurements. Over roughly 25,000 sequences, “ln(normalized median fluorescence intensity)” has its median near 7.9; the highest 2% begin near 11. This excerpt belongs to a sample that is enriched for the highest values.

What follows are sequences tested on PfAP2-I AP2 domain 3 (GST-tagged) (assay: gcPBM binding intensity (ln(normalized median fluorescence intensity)); higher = stronger DNA binding).
In short: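 The highest Masliner-normalised natural-log median intensity across replicate spots of either probe orientation is reported as binding intensity. GST-tagged P. falciparum DNA-binding domains expressed in E. coli were applied for 1 h to an Agilent 4 × 180k array of primer-extended double-stranded 36-bp intergenic genomic probes plus negative controls, and bound protein was detected with Alexa488 anti-GST antibody and scanned at 488 nm.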
With “AACATGTTAAAATAAACACACAGCTAAGGTTTTTTT [CACACA_site157]” the “gcPBM binding intensity (ln)” value was 7.4 ± 0.69.
With “AAATATATATATAGTTGTACATATATCGTATATATT [XGTACX_site7867]” the “gcPBM binding intensity (ln)” value was 7.57 ± 0.45.
With TATGGGTTTATATAGGTGCAATATATGTATATATAA the “gcPBM binding intensity (ln)” value was 11.2 ± 0.59.
In the case of CTTATTTTGTTATAAGTGCATTTTTTAAAATTTCTT, the “gcPBM binding intensity (ln)” value is reported as 9.05 ± 0.42.
For “TTTTTTTTTTTTAATGCACACAATATATAATATGTA [CACACA_site3694]”, the “gcPBM binding intensity (ln)” value was 11.2 ± 0.4.
For “TGCTTATATATACGTGCACACATATATATAAGATAT [CACACA_site8516]”, the “gcPBM binding intensity (ln)” value was 10.9 ± 0.11.
For “ATATATATATTATATGCACACTAATAAGACTATTTA [CACACA_site5880]”, the “gcPBM binding intensity (ln)” value was 9.66 ± 0.11.
With AGTAGATTTTTATTAGTGCATTTTATACTACAAAAA the “gcPBM binding intensity (ln)” value was 9.71 ± 0.24.
In the case of ATATATATTATGTGTGTGCACTTTTGTTATTATTAT, the “gcPBM binding intensity (ln)” value is reported as 9.83 ± 0.014.
With “CAAATAGCTAGCTGTGCACACAAACATATTTTCCAA [CACACA_site879]” the “gcPBM binding intensity (ln)” value was 9.66 ± 0.23.
For “AAAAATATAATATATGCACACATACATACATATATA [CACACA_site7915]”, the “gcPBM binding intensity (ln)” value was 9.06 ± 0.057.
In the case of “AATTGTTCTATGATTTGTACACACTTTTTTTTAAAA [XGTACX_site5984]”, the “gcPBM binding intensity (ln)” value is reported as 8.15 ± 0.52.
For “TTAATTATTATATAAGTGCAATAATAAAAAGTTGTA [GTGCAC_site9552]”, the “gcPBM binding intensity (ln)” value was 10.7 ± 0.76.
With “TATTAATTATATTTATGTACATAATCATATTATTAT [XGTACX_site7938]” the “gcPBM binding intensity (ln)” value was 7.66 ± 0.39.
With “ATATTATAATTGAAGGTGCAAAATGTAATATAGATA [GTGCAC_site9661]” the “gcPBM binding intensity (ln)” value was 10.9 ± 0.49.
With “AAATAAAAAGGGTGCACACAAAAATATATATATATA [CACACA_site1728]” the “gcPBM binding intensity (ln)” value was 11 ± 0.84.
With “AATAAAAATTTACTTTGTACACATATTAAATTCAAT [XGTACX_site1957]” the “gcPBM binding intensity (ln)” value was 7.83 ± 0.15.
For AAAAAAATTACGCAAGTGCATATAATTTAACAAAAA, the “gcPBM binding intensity (ln)” value was 9.625 ± 0.007.
In the case of “ATTAGTATAATGTAACTTAGTTAATAGTGCTAATAT [CACACA_negctrl_site764]”, the “gcPBM binding intensity (ln)” value is reported as 9.54 ± 0.4.
“TTTTTTTTTTTTTTTTTTTTTTTTGGGTCCCATACA [CACACA_negctrl_site913]” was tested, and the “gcPBM binding intensity (ln)” value was 8.1 ± 0.63.
TTTCAATTTATCAGTGTGCACAAAAATAAAATAAAA was tested, and the “gcPBM binding intensity (ln)” value was 10.88 ± 0.028.
In the case of GTCATCAAGTATTAAGTGCATTAAAAATAAAATATA, the “gcPBM binding intensity (ln)” value is reported as 11.3 ± 0.62.
In the case of “GATATACAATTTAAGTGTACTATAATAAAATATATA [XGTACX_site3013]”, the “gcPBM binding intensity (ln)” value is reported as 7.79 ± 0.071.
For ATATATTTTTATGTAGTGCATTTAAATAATAAATGC, the “gcPBM binding intensity (ln)” value was 10.7 ± 0.55.
For “CATATTTGCACTTTCACACATAAATATATAACTATA [CACACA_site6016]”, the “gcPBM binding intensity (ln)” value was 11 ± 0.89.
TTACAATAAATTATAGTGCAATATTTTATTTAATAT was tested, and the “gcPBM binding intensity (ln)” value was 10.6 ± 0.36.
For AAATATTATAAAAAGGTGCATTTTTATTATATGAGT, the “gcPBM binding intensity (ln)” value was 10.5 ± 0.35.
With “TTTTATATCTACCTTTGTACATATTTATTTTTTTTA [XGTACX_site7872]” the “gcPBM binding intensity (ln)” value was 8.01 ± 0.74.
For “TTTTTTTTCTAAATTATATGAAAATATATGTTATGT [GTGCAC_negctrl_site85]”, the “gcPBM binding intensity (ln)” value was 7.79 ± 0.23.
In the case of “CGGACATACTAACGGACACACGTAAGAAAAAAAAAG [CACACA_site4504]”, the “gcPBM binding intensity (ln)” value is reported as 7.79 ± 0.58.
In the case of TGTGTCCATTGAACAGTGCAATAAAAACTTTTACAT, the “gcPBM binding intensity (ln)” value is reported as 11.2 ± 0.59.
In the case of “TTATTAAATTTTTTTTGTACTTATATATATATATAT [XGTACX_site2443]”, the “gcPBM binding intensity (ln)” value is reported as 9.23 ± 0.18.
With “ATATTTTTTACTATTACACACAAGGGATTATTATTT [CACACA_site3915]” the “gcPBM binding intensity (ln)” value was 7.99 ± 0.69.
“AATGAATATAGTACTGAATGTAATTTAAGGTTTTCC [CACACA_negctrl_site1548]” was tested, and the “gcPBM binding intensity (ln)” value was 7.53 ± 0.68.
In the case of “AACTTTTTTATATGCACACATAAACAAGGATATATA [CACACA_site2874]”, the “gcPBM binding intensity (ln)” value is reported as 10.1 ± 0.49.
With “ATCCTGAACAGAATATGTATAAACAGAAGGAAACAA [CACACA_negctrl_site1805]” the “gcPBM binding intensity (ln)” value was 7.92 ± 0.54.
In the case of “TTTCATATTTTGTCCTGTTTTTTTTTTTTTTTTCTT [CACACA_negctrl_site993]”, the “gcPBM binding intensity (ln)” value is reported as 7.53 ± 0.59.
“AAGAAAATATAACAAAGTAAAAACATATTATATATA [TGCATGCA_negctrl_site248]” was tested, and the “gcPBM binding intensity (ln)” value was 7.34 ± 0.34.
TTAATATATTATCTGGTGCATAAACACGTTATACCT was tested, and the “gcPBM binding intensity (ln)” value was 11.3 ± 0.64.
In the case of “GCTAAAAGTATATGCACACACATATAGATGCACATA [CACACA_site6868]”, the “gcPBM binding intensity (ln)” value is reported as 10 ± 0.14.
With “AAATATAATATATGCACACATACATACAGATATATA [CACACA_site4235]” the “gcPBM binding intensity (ln)” value was 9.22.
For “TAAATCACAAAATTATGTACTAAGAAGGAGCAACAT [XGTACX_site6742]”, the “gcPBM binding intensity (ln)” value was 8.05 ± 0.45.
“TAAAAATTAAAAAGGGTGCAAAAAAAAAAAAAAAAA [GTGCAC_site9733]” was tested, and the “gcPBM binding intensity (ln)” value was 11 ± 0.61.
TTTAGTGAGTTTGTTGTGCACTGAAAAAATTACAAT was tested, and the “gcPBM binding intensity (ln)” value was 11.1 ± 0.18.
For “TATATATGTTTATGTAGTACTATATATCCCTTTCTT [XGTACX_site7049]”, the “gcPBM binding intensity (ln)” value was 7.61 ± 0.53.
With “AAATATTTATAAATTGCACACAAATAATAACATTAT [CACACA_site8737]” the “gcPBM binding intensity (ln)” value was 8.47 ± 0.099.
With “AATATTATATATATGGGTACTAATTCCTTTAATTTC [XGTACX_site102]” the “gcPBM binding intensity (ln)” value was 7.45 ± 0.53.
For “TTTTTATAAAATTTTATGAGCTCGGAAAAAATAAAC [GTGCAC_negctrl_site637]”, the “gcPBM binding intensity (ln)” value was 8.49 ± 0.48.
TCAAAAATTTATATAGTGCAATATATATATAATGTA was tested, and the “gcPBM binding intensity (ln)” value was 10.6 ± 0.72.
With “TTCTTTATTTTTTCTACACACATTAGATATTCAAAG [CACACA_site7624]” the “gcPBM binding intensity (ln)” value was 8.02 ± 0.53.
For “GTTTTTAAGAAAAACACACACTCCTGTTATTTTATA [CACACA_site3696]”, the “gcPBM binding intensity (ln)” value was 7.67 ± 0.72.
“ATATCTTATAATACGGTGCACTTGACATGAACAACT [GTGCAC_site9987]” was tested, and the “gcPBM binding intensity (ln)” value was 10.7 ± 0.3.
“ATATATACATATAAATGTACATAATTATTATGCACA [XGTACX_site1261]” was tested, and the “gcPBM binding intensity (ln)” value was 11.3 ± 0.82.
For “TTTTTTTTTTTCGGGGGTACTAATATATTATTAATA [XGTACX_site7809]”, the “gcPBM binding intensity (ln)” value was 10.8 ± 0.47.
With “ATTTATATATATATAGGTACACATATTTATATATAA [XGTACX_site8487]” the “gcPBM binding intensity (ln)” value was 7.58 ± 0.41.
In the case of ATATATATCTTTTGTGTGCACATATATATAATATAT, the “gcPBM binding intensity (ln)” value is reported as 9.79 ± 0.22.
For “ATATATTATATTTAAGTGCATTAATTAAAATGCTTA [GTGCAC_site9403]”, the “gcPBM binding intensity (ln)” value was 11.1 ± 0.73.
CCCTGCCTCTCTTTGGTGCGTTGTAACCCTCGAGGA was tested, and the “gcPBM binding intensity (ln)” value was 10.3 ± 0.33.
In the case of “TTTTTTGCTAAGTGTACACAAATGTTTATTAATTTA [CACACA_site5859]”, the “gcPBM binding intensity (ln)” value is reported as 8.42 ± 0.27.
In the case of “ATAATTATTCTTATGGTGCACTGAATATACATGTTG [GTGCAC_site9760]”, the “gcPBM binding intensity (ln)” value is reported as 11.1 ± 0.47.
With “GGAAAATTATCAATAGCATGCAAAATGTGAATATTA [TGCATGCA_site901]” the “gcPBM binding intensity (ln)” value was 7.61 ± 0.7.
“TTTTAAATACTTTATTGTACATTATATATATATATA [XGTACX_site7021]” was tested, and the “gcPBM binding intensity (ln)” value was 8.88 ± 0.042.
“AATATGTTATAAATATGTTATAAATAATAAATAAAT [GTGCAC_negctrl_site135]” was tested, and the “gcPBM binding intensity (ln)” value was 7.74 ± 0.62.
With “TATTGTATATAATAAACACACAATATTAAAAATATA [CACACA_site1057]” the “gcPBM binding intensity (ln)” value was 7.4 ± 0.52.
“TTATATTAATTTTGTTGTACTATTTGTGCATTAAAT [XGTACX_site4790]” was tested, and the “gcPBM binding intensity (ln)” value was 11.1 ± 0.78.
